Compound activity (PubChem)
A-T KAP1 phos – qHTS Assay for Identifying a Potential Treatment of Ataxia-Telangiectasia; actives 0.19% (n = 320,000); F2112 A-T fibroblasts, KAP-1 phosphorylation AlphaLISA; neocarzinostatin DNA damage 30 min before lysis; Potency, µM (highest dose often 57.5 µM), actives largely listed as activators; also: nearly all actives have a fitted effect of over 45% in size
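ATM-like activity read as KAP-1 phosphorylation via AlphaLISA donor/acceptor antibody pairs after lysis and 6 hr at 25C. Cells were ATM-null patient fibroblasts (F2112, hTERT), dosed 60 min, then exposed to the DSB inducer NCS for 30 min.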
Nrf2 activator – qHTS of Nrf2 Activators; AREc32 ARE-luciferase reporter (MCF7-derived line), luminescence, 24 h; Potency, µM (top dose mostly 46.1 µM), most hits filed as activators; actives 0.31% (n = 410,000); AID 624171, 2012; also: nearly all actives have a fitted effect of over 65% in size
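AREc32_Fluc, 1000 cells/well, OPTI-MEM + 5% FBS, o/n 37 deg C 5% CO2; 23 nL cpd by pin tool, 24 hr; Steady-Glo 30 min RT, luminescence.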
TCR activator – Activators of T cell receptors: qHTS campaign. Potency, µM (highest dose often 9.22 µM), usual class: activators. primary human leukocytes, anti-CD3, IL-2 HTRF, 48 h. 330,000 tested, under 10 active. AID 504894, 2011
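Human primary leukocytes + a-CD3 beads + cpd, 48 hr; IL-2 in supernatant by HTRF (ex 320nm / em 665nm). No co-stimulatory signal supplied.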
Nrf2 inh – Nrf2 qHTS screen for inhibitors; A549 ARE-Fluc reporter, luciferase luminescence, 18-24 h; Potency, µM (highest dose often 46 µM), usual class: inhibitors; actives 2.1% (n = 360,000); also: nearly all actives have a fitted effect of over 60% in size
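Nrf2 function is reported as luminescence of an ARE-controlled luciferase in A549 cells. Compounds were tested at several concentrations, and a CellTiter-Fluor read on the same wells flagged cytotoxicity.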
CCT modulator – High-Throughput Screening for Modulators of Cytosolic Chaperonin Activity | actives 0.3% (n = 360,000) | activity change, % (test concentration not listed), hits read low | purified chaperonin ATPase assay, HTRF ADP detection, 30 min | AID 651819, 2012; in the data active = activity change below about -30%
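TRiC (40 or 20 nM final, by batch activity) in 30 mM Tris pH 7.4, 100 mM KCl, 5 mM MgCl2, 1 mM DTT was treated with compound at 76 uM single dose, then 10 uM ATP, 30 min at 37 °C. ADP was read by HTRF Transcreener.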
A549 tox – Nrf2 qHTS screen for inhibitors: counterscreen for cytotoxicity; Potency, µM (highest dose often 46 µM), actives largely listed as inhibitors; A549 ARE-Fluc cells, CellTiter-Fluor viability, 18-24 h; actives 0.16% (n = 390,000); AID 504648, 2011
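A549 ARE_Fluc cells in 5% FBS OPTI-MEM were exposed to compounds in concentration-response for 18-24 h at 37 deg C. Viability was read by CellTiter-Fluor fluorescence (Ex 405/Em 525) after 30 min, before the luciferase read.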
Hits are given with their value; i = inactive; ? = inconclusive; nt = no result shown; ! = not active in a repeat; [ ] = dose if it differs, or a comment. Shown are actives, neighbours in structure and some others; about 2.6% of the full set was active somewhere. Unless noted, calls follow the shape of the dose curve; as a rule, active = well fitted curve in the direction sought with a large enough effect; inconclusive = small, poorly fitted or top-dose-only effect, or another doubt; inactive = no such curve, though single readings can be large; an effect the other way counts as inactive or inconclusive.

SMILES | A-T KAP1 phos | Nrf2 activator | TCR activator | Nrf2 inh | CCT modulator | A549 tox
Cc1noc(C)c1COc1ccccc1C(=O)N1CCN(c2cccc(Cl)c2)CC1 | i | i | i | i | i | i
O=S(=O)(Nc1cccc2cccnc12)c1ccc(Br)cc1 | nt | nt | nt | 8.2µM | nt | ?
COc1ccc(NC2=C(Cl)C(=O)N(CCc3ccccc3)C2=O)c(OC)c1 | i | 13µM | i | i | i | i
Cc1cccc(N(C)C(=O)C2CCN(S(=O)(=O)c3cccc4nonc34)CC2)c1 | nt | i | nt | nt | nt | i
CCC(=O)c1cn([C@H](CCC(OC)OC)CC(=O)OC(C)(C)C)cc1CC | i | i | i | i | i | i
O=C1NC(=S)S/C1=C\c1ccc(SCc2ccccc2)o1 | i | i | i | 21µM | i | ?
COC(=O)c1c(C)oc2ccc(N(C(=O)c3ccncc3)S(=O)(=O)c3ccc4ccccc4c3)cc12 | i | i | i | 23µM | i | i
O=C(C1CCC1)N1CCN(c2ccnc3cc(Cl)ccc23)CC1 | i | i | i | i | i | i
Cc1cc(C(=O)OCc2nnc(-c3ccccc3)o2)c(C)n1-c1ccccc1 | i | i | i | i | -127.5 | i
O=C(/C=C/c1ccc(OC(F)F)cc1)Nc1cccc(S(=O)(=O)NC2=NCCCCC2)c1 | i | i | i | 18.4µM | i | ?
O=C(Nc1ncc(Cc2ccccc2Cl)s1)c1ccc([N+](=O)[O-])cc1 | i | i | i | i | i | i
O=c1[nH]c2cc([N+](=O)[O-])ccc2c2cc(Br)ccc12 | nt | 3.16µM | nt | nt | i | nt
COCCCNc1ncnc2c1cnn2-c1ccc(F)cc1 | nt | i | nt | nt | nt | i
COCCCNC(=O)c1ccc(-n2c(-c3ccccc3)cc3c2CCC(C)C3)cc1 (stereo not given) | nt | ? | nt | i | nt | i
COC(=O)c1cc(NC(=O)c2cccc(C(F)(F)F)c2)c(=O)oc1C/C=N/OCc1cccc(Cl)c1Cl | nt | 12.6µM | i | i | i | i
O=C(Nc1ncnc2c1C(c1ccccc1)c1c(ccc3ccccc13)O2)c1ccccc1 (stereo not given) | i | i | i | ? | nt | ?
Cc1cccc2nc(-c3ccco3)c(Nc3ccccc3)n12 | i | i | i | ? | i | i
O=C(C[C@H]1C[C@H](C(=O)N2CCCCC2)[C@@]2(CCc3ccccc3)c3[nH]c4ccc(Cl)cc4c3CCN2C1=O)NCCc1ccccn1 | i[11.5 µM] | i | i | 20.6µM | i | ?
CCOC(=O)c1ccc(N2C(=O)c3n[nH]c(C)c3C2c2ccccc2)cc1 (stereo not given) | i | i | i | ? | i | i
N#CC(c1ccccn1)c1ncc(C(F)(F)F)cc1Cl (stereo not given) | i | i | i | i | i | i
Cc1ccc(S(=O)(=O)N(C)C)cc1NC(=O)c1cc(C(C)(C)C)nn1Cc1ccccc1 | i | i | i | 10.3µM | i | i
C/C(=N\NC(=O)c1cc(-c2cccc(OC(C)C)c2)nc2ccccc12)c1cccnc1 | i | i | i | i | i | i
O=C(NCC1CCCO1)c1cccc(NS(=O)(=O)c2ccccc2)c1 (stereo not given) | i | i | i | i | i | i
CCC(C)c1ccccc1N=Cc1ccc2c(c1)OCO2 (stereo not given) | i | i | i | i | i | i
O=C(NCC(c1ccco1)N1CCN(c2ccccc2F)CC1)c1cccs1 (stereo not given) | i | i | i | i | i | i
SMILES | A-T KAP1 phos | Nrf2 activator | TCR activator | Nrf2 inh | CCT modulator | A549 tox
Cc1cccc(N2CCN(C(=O)CCS(=O)(=O)c3ccc4c(c3)NC(=O)CO4)CC2)c1C | i | i | i | 15µM | i | i
CC(Oc1ccc(Cl)cc1Cl)c1nc(-c2ccc(NC(=O)c3ccncc3)cc2)no1 (stereo not given) | i | i | i | 10µM | i | i
CCOc1ccc(-c2c(C(=O)N/N=C/c3ccc(C)s3)nnn2-c2nonc2N)cc1 | i | i | i | 23.1µM | i | i
COc1cccc(C(=O)Nc2ccc(N3CCN(C(=O)c4cccs4)CC3)cc2)c1 | i | i | i | 21µM | i | ?
Cc1ccc(NC(=O)c2nc(S(=O)(=O)Cc3ccccc3C)ncc2Cl)cc1C | i | i | i | i | i | i
Cc1cc(OC(C)C(=O)Nc2ccncc2)ccc1Cl (stereo not given) | i | i | nt | 18µM | i | i
c1csc(-c2ccc3ccccc3n2)c1 | i | 17.8µM | i | ? | i | i
C/C=C(\CS(=O)(=O)c1ccccc1)S(=O)(=O)c1ccccc1 | i | 12.6µM | i | i | i | i
COc1ccc(NC(=O)C2CCCN(S(=O)(=O)c3c(C)[nH]c(=O)[nH]c3=O)C2)cc1OC (stereo not given) | i | i | i | i | i | i
O=C(C1CC1)N1CCN(c2ccnc3cc(Cl)ccc23)CC1 | i | i | i | ? | i | i
Cc1ccc(-n2ncc3c(NCc4cccnc4)ncnc32)c(C)c1 | i | i | i | 9.2µM | i | i
Cc1nn(C(C)C(=O)NCc2cccs2)c(=O)c2nn(-c3ccccc3)c(C)c12 (stereo not given) | i | i | i | i | i | i
CCOc1ccc(-c2cc3nc(C4CCN(C(=O)OC(C)(C)C)CC4)c(C(=O)Nc4ccc(C)cc4C)cn3n2)cc1 | nt | i | nt | ? | nt | i
CCCCCCC(NC(=O)Cc1ccc2ccccc2c1)C(=O)O (stereo not given) | i | i | i | ? | i | i
CC(=O)c1cccc(NC(=S)NC(=O)c2ccc(Br)cc2)c1 | i | i | i | ? | -40.3 | i
COC(=O)C1=C(C)Nc2nnnn2C1c1cccnc1 (stereo not given) | i | i | i | nt | i | i
Cc1ccc(N2CC(C(=O)N/N=C/c3c(F)cccc3Cl)CC2=O)cc1 (stereo not given) | i | i | i | i | i | i
O=C1CSC(=S)N1c1cccnc1 | i | i | i | i | i | i
Cc1ccc(-n2nc3c(=O)n(C(C)C(=O)NCCc4cccs4)nc(C)c3c2C)cc1 (stereo not given) | i | i | i | 11.6µM | i | i
CCCCn1c(=O)c2oc3ccccc3c2n(Cc2cccc(C)c2)c1=O | nt | i | nt | i | nt | i
CSc1cc2c(s1)c1cnn(Cc3cccc(N)c3)c(=O)c1n2C | nt | nt | nt | i | nt | i
CCN(CC)Cc1c(O)ccc2cc(-c3nc4ccccc4n3C)c(=O)oc12 | 22µM | i | i | ? | i | ?
COCCCNC(=O)C[C@H]1C[C@H](C(=O)N(C(C)C)C(C)C)[C@@]2(C)c3[nH]c4ccc(Cl)cc4c3CCN2C1=O | i | i | i | ? | i | i
C=C(C)CSc1nc2sc3c(c2c(=O)n1-c1ccccc1)CCC(C)C3 (stereo not given) | nt | i | nt | i | nt | i
CCCCN1C(C(=O)c2ccccc2)=C(OC(=O)CC)c2ccccc2S1(=O)=O | nt | i | nt | 21µM | nt | ?
Cc1cccc(NC(=O)C2CC(=O)N(Cc3ccccc3)C2)n1 (stereo not given) | i | i | i | i | i | i
